Experimental findings from PubChem BioAssay (Tox21) are described below.

Records with an inconclusive call do not appear. Values without a mark were called inactive. Calls of active or inactive are those of the source. The call rests on the fitted dose curve; in most records, active means well fitted curve in the direction sought with a large enough effect in the repeat runs; inconclusive means weak or mixed curves; inactive means no such curve, though single readings can be large; an effect the other way counts as inactive or inconclusive.

Assay [1] concerns the target Cytochrome P450 2D6 (Homo sapiens) (UniProt P10635). Kind of assay: Cytochrome P450 Family 2 Subfamily D Member 6 (CYP2D6) small molecule antagonists: luciferase reporter qHTS assay (AID 1671196). Further: nearly all actives have a fitted effect of over 50% in size. Further: potency means the concentration at half of the fitted maximal effect. On activity change, negative = inhibition: series mostly up to about 120 µM. The method, boiled down:
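Each well received CYP2D6 with its proluciferin substrate and chemical, sat 10 min, then got NADPH regeneration solution for 1 h at room temperature. Luminescence in RLU served as the activity measure.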

For assay [2], the target named is Cytochrome P450 2C9 (Homo sapiens) (UniProt P11712). The experiment in a line: Cytochrome P450 Family 2 Subfamily C Member 9 (CYP2C9) small molecule antagonists: luciferase reporter qHTS assay (AID 1671198). Further: nearly all actives have a fitted effect of over 50% in size. Further: potency means the concentration at half of the fitted maximal effect. On activity change, negative = inhibition: series mostly up to about 120 µM. The method, boiled down:
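P450-Glo proluciferin substrate with CYP2C9 enzyme; 10 min RT preincubation, then NADPH regeneration 1 h at 37C; luciferin detection reagent 20 min RT, luminescence in relative luminescence units.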

In assay [3] the target is Cytochrome P450 1A2 (Homo sapiens) (UniProt P05177). Kind of assay: Cytochrome P450 Family 1 Subfamily A Member 2 (CYP1A2) small molecule antagonists: luciferase reporter qHTS assay (AID 1671199). Further: nearly all actives have a fitted effect of over 50% in size. Further: potency means the concentration at half of the fitted maximal effect. On activity change, negative = inhibition: series mostly up to about 120 µM. The method, boiled down:
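Enzymatic CYP1A2 assay, human, luminescent: 10 min compound–enzyme–substrate preincubation, 1 h NADPH-dependent turnover, 20 min detection step, room temperature throughout. Reduced light indicates lower CYP1A2 activity.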
On the technique in general: A reporter such as luciferase makes a cellular process visible.

Assay [4] addresses Voltage-gated inwardly rectifying potassium channel KCNH2 (Homo sapiens) (UniProt Q12809). The experiment in a line: Human Ether-a-go-go-Related Gene (hERG) channel small molecule antagonists: fluorescence cell-based qHTS assay (AID 1671200). Further: nearly all actives have a fitted effect of over 50% in size. Further: potency means the concentration at half of the fitted maximal effect.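 On activity change, negative = inhibition: hERG-expressing U2OS cells given a thallium stimulus after FluxOR II dye loading; series mostly up to about 77 µM.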 The method, boiled down:
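Thallium served as the potassium surrogate; its influx into dye-loaded U2OS cells carrying the channel was measured by fluorescence over 2 min.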
A general note: Block of hERG is tested as a sign of cardiac risk.

For assay [5], the target named is Cytochrome P450 3A4 (Homo sapiens) (UniProt P08684). The experiment in a line: Cytochrome P450 Family 3 Subfamily A Member 4 (CYP3A4) small molecule antagonists: luciferase reporter qHTS assay (AID 1671201). A digest of the protocol: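 Relative luminescence units after 20 min with luciferin detection reagent served as read-out. Beforehand, CYP3A4 turned over a proluciferin substrate for 1 h at room temperature with NADPH regeneration, following 10 min compound preincubation.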

In assay [6] the target is Cytochrome P450 2C19 (Homo sapiens) (UniProt P33261). The experiment in a line: Cytochrome P450 Family 2 Subfamily C Member 19 (CYP2C19) small molecule antagonists: luciferase reporter qHTS assay (AID 1671197). Further: nearly all actives have a fitted effect of over 65% in size. Further: potency means the concentration at half of the fitted maximal effect. On activity change, negative = inhibition: series mostly up to about 120 µM. A digest of the protocol: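 Quantitative high-throughput screen of the Tox21 library using CYP2C19 with proluciferin substrate. Reaction: NADPH regeneration, 37C, 1 h, after 10 min compound preincubation at room temperature. Readout: luminescence.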
On the % scale 0 is the no-effect control and ±100 the full control effect.

Chain of Cytochrome P450 3A4 (Homo sapiens) (P08684 whole entry, looked up): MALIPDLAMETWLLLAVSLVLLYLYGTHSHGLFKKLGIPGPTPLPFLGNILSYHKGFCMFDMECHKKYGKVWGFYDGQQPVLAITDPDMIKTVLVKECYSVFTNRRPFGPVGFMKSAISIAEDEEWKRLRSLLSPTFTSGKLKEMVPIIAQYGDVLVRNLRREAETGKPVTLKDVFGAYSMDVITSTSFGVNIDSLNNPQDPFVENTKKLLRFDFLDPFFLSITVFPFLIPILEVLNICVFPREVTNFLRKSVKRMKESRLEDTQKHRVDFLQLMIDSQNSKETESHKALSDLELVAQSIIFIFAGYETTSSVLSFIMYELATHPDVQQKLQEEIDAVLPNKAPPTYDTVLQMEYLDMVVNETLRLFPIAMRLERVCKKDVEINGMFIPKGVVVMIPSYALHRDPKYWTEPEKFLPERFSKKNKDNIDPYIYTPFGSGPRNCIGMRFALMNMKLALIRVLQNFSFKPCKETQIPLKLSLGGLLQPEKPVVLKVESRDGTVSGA
Chain of Voltage-gated inwardly rectifying potassium channel KCNH2 (Homo sapiens) (Q12809 whole entry, looked up): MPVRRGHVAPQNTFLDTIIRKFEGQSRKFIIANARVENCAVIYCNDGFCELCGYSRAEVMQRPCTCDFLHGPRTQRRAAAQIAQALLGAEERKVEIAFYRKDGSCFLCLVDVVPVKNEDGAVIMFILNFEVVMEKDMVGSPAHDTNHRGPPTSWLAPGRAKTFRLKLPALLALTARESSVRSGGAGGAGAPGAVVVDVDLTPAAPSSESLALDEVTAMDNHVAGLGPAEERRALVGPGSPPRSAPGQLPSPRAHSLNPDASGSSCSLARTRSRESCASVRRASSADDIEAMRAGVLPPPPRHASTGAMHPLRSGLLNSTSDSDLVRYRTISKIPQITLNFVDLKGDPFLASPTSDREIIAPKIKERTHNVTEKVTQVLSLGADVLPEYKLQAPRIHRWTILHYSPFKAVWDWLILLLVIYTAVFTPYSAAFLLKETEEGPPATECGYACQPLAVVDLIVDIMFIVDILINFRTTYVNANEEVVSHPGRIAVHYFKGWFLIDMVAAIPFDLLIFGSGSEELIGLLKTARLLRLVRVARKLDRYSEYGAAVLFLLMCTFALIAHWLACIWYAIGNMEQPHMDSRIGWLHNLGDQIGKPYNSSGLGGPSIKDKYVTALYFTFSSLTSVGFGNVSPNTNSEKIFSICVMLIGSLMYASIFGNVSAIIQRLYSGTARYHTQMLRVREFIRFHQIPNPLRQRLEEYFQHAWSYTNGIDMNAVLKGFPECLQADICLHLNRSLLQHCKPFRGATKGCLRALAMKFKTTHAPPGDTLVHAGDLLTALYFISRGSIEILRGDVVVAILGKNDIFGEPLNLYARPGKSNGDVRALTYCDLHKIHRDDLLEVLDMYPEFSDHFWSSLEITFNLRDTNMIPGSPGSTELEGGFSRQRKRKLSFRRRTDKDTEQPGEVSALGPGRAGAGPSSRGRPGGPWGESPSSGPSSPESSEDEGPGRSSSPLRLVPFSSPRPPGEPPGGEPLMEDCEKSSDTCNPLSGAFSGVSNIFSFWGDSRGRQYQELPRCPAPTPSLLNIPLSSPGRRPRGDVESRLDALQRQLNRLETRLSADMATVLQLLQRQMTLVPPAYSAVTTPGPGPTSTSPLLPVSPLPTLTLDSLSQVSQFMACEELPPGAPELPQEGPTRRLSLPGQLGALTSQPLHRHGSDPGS
Chain of Cytochrome P450 2C19 (Homo sapiens) (P33261 whole entry, looked up): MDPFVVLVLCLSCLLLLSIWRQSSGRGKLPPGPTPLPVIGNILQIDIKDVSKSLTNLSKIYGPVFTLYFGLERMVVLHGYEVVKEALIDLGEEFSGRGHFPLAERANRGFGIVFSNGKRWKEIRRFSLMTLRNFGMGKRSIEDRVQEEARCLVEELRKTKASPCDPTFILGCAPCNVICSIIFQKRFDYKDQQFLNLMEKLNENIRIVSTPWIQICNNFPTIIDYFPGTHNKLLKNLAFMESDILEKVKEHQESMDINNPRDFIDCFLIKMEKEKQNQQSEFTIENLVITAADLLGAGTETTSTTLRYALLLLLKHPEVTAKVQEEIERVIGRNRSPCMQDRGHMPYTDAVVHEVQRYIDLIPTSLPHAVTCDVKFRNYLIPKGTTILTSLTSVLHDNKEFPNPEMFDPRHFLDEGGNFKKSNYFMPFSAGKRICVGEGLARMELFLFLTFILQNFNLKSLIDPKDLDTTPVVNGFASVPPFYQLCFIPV
Chain of Cytochrome P450 2D6 (Homo sapiens) (P10635 whole entry, looked up): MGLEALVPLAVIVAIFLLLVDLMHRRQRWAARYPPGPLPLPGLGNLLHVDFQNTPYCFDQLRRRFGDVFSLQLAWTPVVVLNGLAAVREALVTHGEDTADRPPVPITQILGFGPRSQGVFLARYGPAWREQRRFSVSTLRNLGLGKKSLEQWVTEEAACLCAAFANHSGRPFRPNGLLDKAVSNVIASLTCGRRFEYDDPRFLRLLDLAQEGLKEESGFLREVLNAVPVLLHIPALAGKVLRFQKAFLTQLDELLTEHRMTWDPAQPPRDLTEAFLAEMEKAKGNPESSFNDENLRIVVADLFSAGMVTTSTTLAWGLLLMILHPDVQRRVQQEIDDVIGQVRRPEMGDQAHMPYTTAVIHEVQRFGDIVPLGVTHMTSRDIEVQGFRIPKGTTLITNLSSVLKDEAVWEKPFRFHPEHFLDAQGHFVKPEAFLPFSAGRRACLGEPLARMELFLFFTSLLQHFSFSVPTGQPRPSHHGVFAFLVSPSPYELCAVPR
Chain of Cytochrome P450 2C9 (Homo sapiens) (P11712 whole entry, looked up): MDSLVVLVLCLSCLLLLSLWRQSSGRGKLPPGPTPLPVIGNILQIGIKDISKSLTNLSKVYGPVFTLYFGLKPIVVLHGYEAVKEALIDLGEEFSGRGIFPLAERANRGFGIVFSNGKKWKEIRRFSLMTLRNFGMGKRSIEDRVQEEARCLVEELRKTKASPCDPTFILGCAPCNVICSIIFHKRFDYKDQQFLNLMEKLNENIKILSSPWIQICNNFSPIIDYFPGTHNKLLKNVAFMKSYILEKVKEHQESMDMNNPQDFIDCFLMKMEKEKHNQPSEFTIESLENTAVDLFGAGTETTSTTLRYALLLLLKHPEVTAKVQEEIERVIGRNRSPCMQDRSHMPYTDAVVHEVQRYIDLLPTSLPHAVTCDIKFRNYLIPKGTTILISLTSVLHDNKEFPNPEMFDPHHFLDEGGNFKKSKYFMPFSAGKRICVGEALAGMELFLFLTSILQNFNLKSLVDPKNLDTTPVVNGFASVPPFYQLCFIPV
Chain of Cytochrome P450 1A2 (Homo sapiens) (P05177 whole entry, looked up): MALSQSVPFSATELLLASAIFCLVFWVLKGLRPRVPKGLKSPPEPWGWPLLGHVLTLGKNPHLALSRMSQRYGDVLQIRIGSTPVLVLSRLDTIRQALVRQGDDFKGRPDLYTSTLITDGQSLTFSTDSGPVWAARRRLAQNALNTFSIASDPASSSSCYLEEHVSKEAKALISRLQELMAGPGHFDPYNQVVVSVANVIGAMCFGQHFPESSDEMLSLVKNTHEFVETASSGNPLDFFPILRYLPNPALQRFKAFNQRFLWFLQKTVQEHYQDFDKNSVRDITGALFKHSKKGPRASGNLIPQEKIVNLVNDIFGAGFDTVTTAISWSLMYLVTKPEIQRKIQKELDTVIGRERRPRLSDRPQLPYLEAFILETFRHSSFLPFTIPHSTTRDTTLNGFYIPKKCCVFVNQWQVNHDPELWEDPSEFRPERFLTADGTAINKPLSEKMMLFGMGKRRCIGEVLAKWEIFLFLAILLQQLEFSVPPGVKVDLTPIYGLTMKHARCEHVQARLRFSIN

As for `NS(=O)(=O)c1cc2c(cc1Cl)NC(CSCc1ccccc1)=NS2(=O)=O`, the Potency was 34.7 µM (active) in assay [1] and 4.9 µM (active) in assay [2]. Besides, the Potency entry in assay [3] and in assay [4] was “inactive” each time.
Turning to `Cn1cnc2c(=O)[nH]c(N)nc21`, the Potency result in assay [1], in assay [2], in assay [4] and in assay [5] was “inactive” in each case. The Potency in assay [3] was 28.3 µM (active).
In the case of `Nc1nc(F)nc2c1ncn2[C@@H]1O[C@H](CO)[C@@H](O)[C@@H]1O`, the Potency in assay [1] was 34.7 µM (active). For the same molecule, the Potency entry in assay [2], in assay [3], in assay [4] and in assay [5] was “inactive” each time.
As to `O=[N+]([O-])c1ccc(CCO)cc1`, the Potency entry in assay [1], in assay [6] and in assay [5] was “inactive” throughout.
Turning to `Cn1ccc2cc3c(cc21)CCN3C(=O)Nc1cccnc1`, the activity change, negative = inhibition in assay [1] was -16.8% [at 23.6 µM]; in assay [4], 2.6% [at 15.8 µM]. Also, the Potency in assay [3] was 0.0791 µM (active).
In the case of `CC(C)(O)c1ccccc1`, the Potency result in assay [1], in assay [4] and in assay [5] was “inactive” each time. Further, the Potency in assay [6] is 68.1 µM (active).
In the case of `CC(CCO)CCCC(C)(C)O` (configuration not stated), the Potency result in assay [1], in assay [2] and in assay [5] was “inactive” each time.
In the case of `C1=C\CC/C=C\CC/C=C\CC/1`, the Potency result in assay [1], in assay [6] and in assay [5] was “inactive” throughout.
For `C=C(C)C(=O)NCCC[N+](C)(C)C`, the Potency entry in assay [1], in assay [2], in assay [4] and in assay [5] was “inactive” throughout.
As to `CCN(CC)S(=O)(=O)c1ccc(C(=O)O)cc1`, the Potency in assay [1] is 38.9 µM (active). Moreover, the Potency entry in assay [3], in assay [4] and in assay [5] was “inactive” each time.
For `CC(C)(C)CC(C)(C)N`, the Potency result in assay [1], in assay [2], in assay [4] and in assay [5] was “inactive” each time. Moreover, the Potency in assay [3] is 30.8 µM (active).
For the molecule `O=S(=O)(O)c1ccccc1O`, the Potency in assay [1] was 25.2 µM (active). The Potency entry in assay [2], in assay [3], in assay [4] and in assay [5] was “inactive” each time.
Turning to `CC(C=O)Cc1ccc(C(C)C)cc1` (configuration not stated), the Potency entry in assay [1], in assay [4] and in assay [5] was “inactive” each time. For the same molecule, the Potency in assay [6] was 50.2 µM (active).
Take `C1COCCO1`: the Potency result in assay [1], in assay [4] and in assay [5] was “inactive” throughout. Moreover, in assay [6], the Potency is 36.4 µM (active).
For the molecule `C[C@H](O)C(=O)Nc1c(I)c(C(=O)NC(CO)CO)c(I)c(C(=O)NC(CO)CO)c1I`, the Potency result in assay [1], in assay [3], in assay [4] and in assay [5] was “inactive” in each case.
`CCN1CCCC(OC(=O)C(c2ccccc2)c2ccccc2)C1` (configuration not stated): the figures for the Potency in assay [1] and in assay [4] were 1.38 µM (active) and 3.38 µM (active), respectively. The Potency result in assay [2] and in assay [3] was “inactive” throughout.
`CCN1CCCC1CNC(=O)c1cc(S(N)(=O)=O)ccc1OC` (configuration not stated): the Potency in assay [1] was 20 µM (active). The Potency entry in assay [6] and in assay [5] was “inactive” throughout.
For `NS(=O)(=O)c1cc(C2(O)NC(=O)c3ccccc32)ccc1Cl` (configuration not stated), the Potency entry in assay [1], in assay [2] and in assay [4] was “inactive” each time.
As to `CCCCC1CCCCC(=O)O1` (configuration not stated), the Potency result in assay [1], in assay [2] and in assay [5] was “inactive” throughout.
Turning to `CN(C)C(=O)Nc1ccccc1`, the Potency entry in assay [1], in assay [2], in assay [4] and in assay [5] was “inactive” in each case.
For `Nc1cc(C(Cl)=C(Cl)Cl)c(S(N)(=O)=O)cc1S(N)(=O)=O`, the Potency entry in assay [1], in assay [3] and in assay [4] was “inactive” each time.
Turning to `COc1cc(CCC(C)=O)ccc1O`, the Potency entry in assay [1], in assay [6], in assay [4] and in assay [5] was “inactive” each time.
Turning to `COC(=O)[C@H]1[C@H]2C[C@@H]3c4[nH]c5cc(OC)ccc5c4CCN3C[C@H]2C[C@@H](OC(=O)COc2ccc(OC)cc2)[C@@H]1OC`, the Potency in assay [1] is 17.4 µM (active); in assay [2] it was 27.5 µM (active); in assay [4], 0.601 µM (active).
As for `COCCOC(=O)CC#N`, the Potency entry in assay [1], in assay [2], in assay [3], in assay [4] and in assay [5] was “inactive” each time.
`COC(=O)CCCCCCCCC(=O)OC`: the Potency entry in assay [1], in assay [4] and in assay [5] was “inactive” throughout. Moreover, in assay [3], the Potency is 40.1 µM (active).
`CCCc1ccccc1O`: the Potency result in assay [1], in assay [6], in assay [4] and in assay [5] was “inactive” in each case.
In the case of `O=C(O)/C=C/c1ccc(Cn2ccnc2)cc1`, the Potency entry in assay [1] and in assay [4] was “inactive” each time. Further, the results for the Potency in assay [2] and in assay [3] were 17.4 µM (active) and 24.5 µM (active), respectively.
On to `COC[C@H](c1ccc(C(F)(F)F)cc1)N1CCN(C2(C)CCN(C(=O)c3c(C)ncnc3C)CC2)C[C@H]1C`, for which, in assay [1], the Potency is 34.7 µM (active). In addition, the Potency entry in assay [2] and in assay [3] was “inactive” each time.
On to `CC/C=C\C#N`, for which the Potency entry in assay [1], in assay [2], in assay [3] and in assay [5] was “inactive” in each case.
Regarding `CO`, the Potency entry in assay [4] is “inactive”.
As to `C=CC(=O)N1CCOCC1`, the Potency in assay [6] was 35.6 µM (active). The Potency result in assay [2] and in assay [5] was “inactive” each time.
On to `Oc1ccc2c(c1)OC[C@@H](N1CCC(O)(c3ccc(F)cc3)CC1)[C@H]2O`, for which the Potency was 3.89 µM (active) in assay [6] and 7.76 µM (active) in assay [3]. Also, the Potency result in assay [4] and in assay [5] was “inactive” in each case.
`CCC(C)(C)C1CCC(OC)CC1` (configuration not stated): the Potency entry in assay [3], in assay [4] and in assay [5] was “inactive” each time.
Take `C=CCSCC1Nc2cc(Cl)c(S(N)(=O)=O)cc2S(=O)(=O)N1` (configuration not stated): the Potency entry in assay [6] was “inactive”.
Turning to `CCCCCCCCCCCCI`, the Potency entry in assay [1] and in assay [5] was “inactive” each time.
On to `CCCCCN(CCCCC)C(=O)C(CCC(=O)O)NC(=O)c1ccc(Cl)c(Cl)c1` (configuration not stated), for which the Potency was 2.19 µM (active) in assay [2] and 9.52 µM (active) in assay [4]. The Potency result in assay [3] was “inactive”.
Take `O=C(O)c1ccccc1S`: the Potency entry in assay [6], in assay [3], in assay [4] and in assay [5] was “inactive” throughout.
With `CC(=O)OC(C)(C)C`, the Potency result in assay [6], in assay [2], in assay [3], in assay [4] and in assay [5] was “inactive” throughout.
Regarding `CC(=O)NC(Cc1ccccc1)C(=O)O` (configuration not stated), the Potency entry in assay [6], in assay [2], in assay [3], in assay [4] and in assay [5] was “inactive” in each case.
